From PubChem
The entries come from a sample that favours hits as a whole.
TbREL1 inh = TbREL1 inhibition, primary screen. AID 1117264. 0.49% of 89,000 active. inhibition, % at 9.66 µM. P86926. TbREL1 RNA ligation, FRET fluorescence;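 active means inhibition above the mean inhibition across all screened compounds plus 3 SD, cut at about 11% in these data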;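 further: 0% = plate median of test wells and 100% = NSC42067 control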
Target sequence (P86926 whole entry, looked up): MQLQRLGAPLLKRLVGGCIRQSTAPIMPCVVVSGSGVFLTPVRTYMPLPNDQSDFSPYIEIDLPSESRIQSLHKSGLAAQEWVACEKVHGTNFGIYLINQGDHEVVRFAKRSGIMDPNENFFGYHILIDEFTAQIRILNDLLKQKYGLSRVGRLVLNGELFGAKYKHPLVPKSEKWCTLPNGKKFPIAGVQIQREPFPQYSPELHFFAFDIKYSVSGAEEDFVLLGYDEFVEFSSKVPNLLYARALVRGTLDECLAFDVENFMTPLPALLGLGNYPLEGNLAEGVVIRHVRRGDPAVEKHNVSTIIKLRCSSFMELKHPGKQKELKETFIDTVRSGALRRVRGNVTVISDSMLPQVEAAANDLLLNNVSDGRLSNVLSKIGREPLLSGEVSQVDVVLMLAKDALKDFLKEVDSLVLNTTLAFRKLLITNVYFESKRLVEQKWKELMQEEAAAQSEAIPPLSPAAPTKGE
TbREL1 confirm = TbREL1 inhibition, confirmation; 37% of 390 active; TbREL1 RNA ligation, FRET fluorescence; AID 1117282; inhibition, % at 9.66 µM; shares compounds with TbREL1 inh;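 active means mean inhibition across replicates above a set limit taken from the earlier primary screen, cut at about 11% in these data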;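 further: 0% = REL1 with substrate and DMSO and 100% = REL1 plus control inhibitor NSC42067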
An asterisk follows results filed as active.

SMILES	TbREL1 inh	others
O=C(O)c1ccc(CN2C(=O)CSC2=S)cc1	7.4
CCCCCn1c(=N)n(CC(O)COc2ccccc2OC)c2ccccc21 (stereo not drawn)	11.4*	TbREL1 confirm=9.9
O=C(COC(=O)C1CCC1)Nc1ccc(OC(F)F)cc1	2.4
C[C@H]1[C@@H](OC(=O)NCc2ccc(Cl)cc2)CC[C@@]23CCCN2C(=O)CCC[C@@H]13	-1.7
CC(=O)C1=C(C)N(Cc2ccc(Br)cc2)C(=S)NC1c1cccc(Cl)c1 (stereo not drawn)	-5.1
Fc1ccccc1-c1n[nH]c(=S)n1N=Cc1ccc(OCc2ccccc2)cc1	-7.6
C[C@H](NC(N)=O)C(=O)OCC(=O)Nc1ccc(OC(F)F)cc1	11.6*	TbREL1 confirm=-1.1
CN1CCC(N[C@@H](Cc2c[nH]c3ccccc23)C(=O)NCC(c2ccccc2)c2ccccc2)(C(=O)NC2CCCCC2)CC1	-0.8
Cc1ccc(-n2c(SCc3c(Cl)cccc3Cl)nnc2-c2ccco2)cc1	-1.2
C=CCN(c1ccccc1)S(=O)(=O)c1cccc(C(=O)NC2CCC(O)CC2)c1 (stereo not drawn)	-1.9
O=C1CC(c2ccc3c(c2)OCO3)N=C2N(Cc3ccc4c(c3)OCO4)C/C(=C/c3ccccc3)N12 (stereo not drawn)	-6.1
Cc1cccc2sc(N(CCCN(C)C)C(=O)c3ccc(C(=O)c4ccccc4)cc3)nc12	5.2
CC1(C)Oc2ccc(C(=O)NC3CCCC3)cc2NC1=O	0.5
Nc1ccc(S(=O)(=O)O)cn1	0.6
C[C@H]1[C@@H](OC(=O)NCc2ccccc2)CC[C@@]23CCCN2C(=O)CCC[C@@H]13	-3.5
O=C(c1cc(F)cc(F)c1)N1CCCC(c2nc(-c3cccs3)no2)C1 (stereo not drawn)	-3.6
C[C@@H]1[C@H](c2ccccc2)OC(O)([C@H](Cc2ccccc2)NC(=O)OC(C)(C)C)CN1C (stereo partly drawn)	-0.9
CCn1c(COc2cc(C)ccc2C(C)C)nnc1SCC(=O)Nc1nccs1	12.2*	TbREL1 confirm=6.6
Cn1c(=O)c2[nH]c(SCC(=O)NCCc3cccc(F)c3)nc2n(C)c1=O	2.2
C/C(CC(=O)Nc1ccccn1)=N\NC(=O)c1ccc2ccccc2c1	0.1
COc1cccc(CNC(=O)Cn2c(-c3ccccc3)cc(C(C)=O)c2C)c1	1.4
CNc1nc(NCc2ccccc2)c2sccc2n1	5.2
CCOc1ccc(-n2c(SCC(=O)Nc3cccc4ccccc34)nnc2-c2ccco2)cc1	-1.4
Cn1cc(C(=O)N/N=C/C(Br)=C\c2ccccc2)ccc1=O	-3.3
CCCCN1C(Nc2ccccc2)=NC[C@@H]1Cc1ccccc1	2.0
SMILES	TbREL1 inh	others
N=c1c2c(ccn1CCCc1ccccc1)Oc1ccc3ccccc3c1C2c1ccccc1 (stereo not drawn)	5.7
COC(=O)[C@]12C[C@H](CC(=O)NCc3ccccc3)C(=O)N(Cc3cccc4ccccc34)C1=C[C@H](C(C)C)O[C@@H]2C1CC1	-1.0
COC(=O)[C@]12C[C@H](CC(=O)NCc3ccc(OC)c(OC)c3)C(=O)N(Cc3ccc(Cl)cc3Cl)C1=C[C@H](COCc1ccccc1)O[C@@H]2C	-1.1
CC(=O)C1=C(C)N(Cc2ccc(Cl)cc2)C(=S)NC1c1cccc(Br)c1 (stereo not drawn)	1.5
CCc1ccc(/C=C/C(=O)NC2=NCCS2)cc1	-1.3
Cc1nn(-c2ccccc2)c2sc(C(=O)NCCc3ccccc3)cc12	0.4
CCCC1CCC2(CC1)CCC2OC(=O)Nc1c(OC)cccc1OC (stereo not drawn)	5.9
O=S(=O)(O)c1cc(O)c2cc(Nc3ccccc3)ccc2c1	13.8*
Cc1cccc(CN(C)CCc2ccccn2)c1	1.8
COc1cccc(CNc2nc(NCc3ccccc3)nc3ccsc23)c1	12.8*	TbREL1 confirm=13.5*
O=C(CCN1C(=O)S/C(=C/c2ccccc2)C1=O)Nc1ccc(O)c(C(=O)O)c1	13.6*	TbREL1 confirm=15.3*
CC[C@@H](C)[C@@H]1CN([C@@H](C)CN2CCC[C@H]2CN2C(N)=NC[C@@H]2Cc2ccccc2)C(=N)N1CCCC1CCCC1	2.6
COc1cc(-c2c(C(=O)c3ccccc3)[nH]c(N)c2C(N)=O)ccc1O	-0.3
C#CCOCCOCCOCCNc1nc(N2CCOCC2)nc(N2CCN(C(=O)CCCCCCCCCCNC(=O)[C@@H](CCC(=O)O)n3cc(CCCCCN)nn3)CC2)n1	1.6
O=C(COC(=O)c1ccc(Sc2ncn[nH]2)c([N+](=O)[O-])c1)Nc1ccc(Cl)cc1	-5.0
CN(C)CCCN(C(=O)c1ccc(C(=O)c2ccccc2)cc1)c1nc2ccc(F)cc2s1	13.8*	TbREL1 confirm=10.0
O=C(c1cc2cc([N+](=O)[O-])ccc2s1)N1CCCCC1	11.9*	TbREL1 confirm=1.4
CCCC1CCC2(CC1)CCC2OC(=S)Nc1cccc(C(F)(F)F)c1 (stereo not drawn)	10.5
Nc1[nH]c(C(=O)c2ccccc2)c(-c2cccc3ccccc23)c1C(=O)c1c(-c2ccccc2)[nH]c2ccccc12	-0.6
O=C1COc2ccc(C(=O)COC(=O)/C=C/c3ccc(Br)o3)cc2N1	18.5*	TbREL1 confirm=10.1
